Source: PubChem BioAssay
“And” between values parts separate entries of the source, which are not always exact repeats. Equal values may be shown once. The source made the active and inactive calls.

What was measured:
Albumin (Bos taurus) = Albumin (Bos taurus) (UniProt P02769); assay: bovine serum albumin binders on microarray, profiling panel, artefact control for SMM control protein annotation, biochemical, small-molecule microarray, Alexa647 label, 635/667 nm fluorescence (AID 1118); details: BSA-A647 binding, fluorescence 635 nm, higher = more signal;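 note: score merges 667 nm emission intensity and signal-to-noise per printed compound spot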
[1] = small-molecule microarray binders of probe aXIP, primary screen, biochemical, NeuroSMM set, 635/667 nm fluorescence (AID 1119); details: higher = more signal, called active from +8 up or from −8 down;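 note: probe is the protein aXip251-270 applied at 1 µg/mL to compound-printed slides; binding of probe to printed compounds measured as 667 nm fluorescence plus signal to noise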
[2] = small-molecule binders of probe aNOTCH3, primary screen, biochemical, small-molecule microarray, 635/667 nm fluorescence (AID 1120); details: higher = more signal;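 note: probe is a biotin-tagged antibody raised against NOTCH3 rather than NOTCH3 protein; score merges spot fluorescence near 667 nm with spot signal to noise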
[3] = small-molecule binders of probe aNOTCH2, primary screen, biochemical, small-molecule microarray, 635/667 nm fluorescence (AID 1121); details: higher = more signal;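 note: score merges feature fluorescence read at 667 nm with its signal to noise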
[4] = target: Carbonic anhydrase 2 (Homo sapiens) (UniProt P00918); assay: CAII small-molecule binders, profiling panel, biochemical, small-molecule microarray, Alexa647-labelled CAII (AID 1122); details: CAII-A647 binding fluorescence, higher = more signal
[5] = COS7 lysate on small-molecule microarray, probe aHis, 635 nm (AID 1123); details: COS7 cell lysate, fluorescence, higher = more signal;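 note: z-score combines 667nm fluorescence intensity with signal-to-noise per printed compound spot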
[6] = compound binding in COS7 lysate, probe aLAP1, primary screen, cell lysate, small-molecule microarray (AID 1124); details: probe aLAP1, fluorescence, higher = more signal;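 note: lysate comes from COS7 cells expressing LAP1 and is applied at 0.3 µg/mL; score merges spot fluorescence near 667 nm with signal-to-noise over triplicate slides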
Sam68 (KHDRBS1) = assay: Sam68 small-molecule binders, primary screen, biochemical, small-molecule microarray, 635 nm fluorescence (AID 1125); details: small-molecule microarray binding, higher = more signal;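 note: score merges 667 nm channel intensity with signal to noise over triplicate slides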
[7] = tested on: Chordin-like protein 2 (CHRDL2); assay: CHRDL2 small-molecule binders, primary screen, biochemical, small-molecule microarray, 635 nm fluorescence (AID 1126); details: small-molecule microarray binding, fluorescence 635 nm; higher = more signal;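 note: printed compound slides probed with Chrdl2 protein at 4 µg/mL for 1 h at 4 C; score merges 667 nm emission intensity with signal to noise over three replicate slides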
[8] = target: Concanavalin-A (Canavalia ensiformis) (UniProt P02866); assay: ConA small-molecule binders, primary screen, artefact control for SMM control protein annotation, biochemical, small-molecule microarray, Alexa647 label, 635 nm (AID 1127); details: ConA-A647 binding fluorescence, higher = more signal;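 note: z combines 667 nm emission intensity with signal-to-noise across three replicate slides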
Chain of Concanavalin-A (Canavalia ensiformis) (P02866 whole entry, looked up): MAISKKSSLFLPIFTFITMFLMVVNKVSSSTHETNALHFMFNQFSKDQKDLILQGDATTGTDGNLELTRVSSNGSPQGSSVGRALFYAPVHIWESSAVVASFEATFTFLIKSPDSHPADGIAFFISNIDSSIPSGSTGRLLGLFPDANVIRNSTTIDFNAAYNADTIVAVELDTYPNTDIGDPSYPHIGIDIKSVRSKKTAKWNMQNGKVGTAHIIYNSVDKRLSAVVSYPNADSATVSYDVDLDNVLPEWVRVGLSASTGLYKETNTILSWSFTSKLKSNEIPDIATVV

Chain of Albumin (Bos taurus) (P02769 whole entry, looked up): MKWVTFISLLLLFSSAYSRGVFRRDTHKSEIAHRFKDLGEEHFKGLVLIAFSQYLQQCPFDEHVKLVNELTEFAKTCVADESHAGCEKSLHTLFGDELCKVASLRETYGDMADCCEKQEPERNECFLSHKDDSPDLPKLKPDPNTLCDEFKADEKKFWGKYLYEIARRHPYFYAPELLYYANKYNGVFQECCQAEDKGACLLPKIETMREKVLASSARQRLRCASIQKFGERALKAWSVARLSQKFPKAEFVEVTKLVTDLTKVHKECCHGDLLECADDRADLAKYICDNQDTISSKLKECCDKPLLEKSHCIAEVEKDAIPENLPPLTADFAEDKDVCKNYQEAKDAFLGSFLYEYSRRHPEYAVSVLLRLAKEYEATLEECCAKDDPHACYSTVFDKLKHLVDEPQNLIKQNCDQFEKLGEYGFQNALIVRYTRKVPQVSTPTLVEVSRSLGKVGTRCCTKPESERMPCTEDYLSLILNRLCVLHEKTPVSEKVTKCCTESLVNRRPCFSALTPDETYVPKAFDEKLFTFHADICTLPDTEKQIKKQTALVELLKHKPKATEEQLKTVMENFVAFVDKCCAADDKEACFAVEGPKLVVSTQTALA

**Q.** For `C=C[C@@H](C)[C@@H](O)c1ccc(O)c2ccccc12`, which composite z-score (Albumin (Bos taurus)) is on record?
**A.** -0.154 and -0.436

**Q.** And the composite Z-score [1]?
**A.** -0.014 (inactive) and 0.196 (inactive)

**Q.** What about the composite z-score [2] of the same molecule?
**A.** -0.413 and -0.52

**Q.** What about the composite z-score [3] of the same molecule?
**A.** -0.232 and -0.193

**Q.** What about the composite z-score [4] of the same molecule?
**A.** 0.0119 and 0.72

**Q.** What about the composite z-score [5] of the same molecule?
**A.** -0.024 and 0.351

**Q.** What about the composite z-score [6] of the same molecule?
**A.** -0.237 and -0.0579

**Q.** What about the composite z-score (Sam68 (KHDRBS1)) of the same molecule?
**A.** -0.785 and -0.587

**Q.** What about the composite z-score [7] of the same molecule?
**A.** -0.0684 and 0.351

**Q.** What about the composite z-score [8] of the same molecule?
**A.** -0.419 and -0.81

**Q.** What does the source list for `COc1ccc(-c2ccc3c(n2)CCCN3CC(O)CN2CCCc3nc(-c4ccc(Br)cc4)ccc32)cc1` (stereo not given)?
**A.** composite z-score (Albumin (Bos taurus)): 0.479 and 0.259; composite Z-score [1]: 1.48 (inactive) and 2.85 (inactive); composite z-score [2]: 0.448 and 0.392; composite z-score [3]: -0.0125 and -0.0349; composite z-score [4]: 0.491 and 0.44; composite z-score [5]: -0.0214 and 0.91; composite z-score [6]: 0.984 and 0.29; composite z-score (Sam68 (KHDRBS1)): 0.764 and 0.301; composite z-score [7]: 0.708 and 0.919; composite z-score [8]: 0.677 and 0.632

**Q.** For `CC(C)CCN1CCc2nc(-c3ccccc3)c3c(c2C1)CO[C@@H](C)C3`, which composite z-score (Albumin (Bos taurus)) is on record?
**A.** 0.69

**Q.** What about the composite Z-score [1] of the same molecule?
**A.** -0.835 (inactive)

**Q.** And the composite z-score [2]?
**A.** -0.0362

**Q.** And the composite z-score [3]?
**A.** -0.16

**Q.** And the composite z-score [4]?
**A.** 0.15

**Q.** And the composite z-score [5]?
**A.** 0.463

**Q.** And the composite z-score [6]?
**A.** -0.616

**Q.** What about the composite z-score (Sam68 (KHDRBS1)) of the same molecule?
**A.** 1.06

**Q.** What about the composite z-score [7] of the same molecule?
**A.** 0.656

**Q.** What about the composite z-score [8] of the same molecule?
**A.** 0.263

**Q.** With `C=CCN(Cc1ccccc1)C(=O)C1N(C(C)(C)CO)C(=O)C2C(C(=O)O)C3C=CC21O3` (stereo not given) as the molecule, how does the composite z-score (Albumin (Bos taurus)) read?
**A.** -1.24 and -0.826

**Q.** What about the composite Z-score [1] of the same molecule?
**A.** -0.498 (inactive) and -0.61 (inactive)

**Q.** What about the composite z-score [2] of the same molecule?
**A.** -0.358 and -0.475

**Q.** What about the composite z-score [3] of the same molecule?
**A.** -0.126 and -0.0956

**Q.** What about the composite z-score [4] of the same molecule?
**A.** 0.47 and 0.296

**Q.** What about the composite z-score [5] of the same molecule?
**A.** -0.0142 and -0.798

**Q.** And the composite z-score [6]?
**A.** -0.587 and -0.987

**Q.** And the composite z-score (Sam68 (KHDRBS1))?
**A.** -1.6 and -1.66

**Q.** What about the composite z-score [7] of the same molecule?
**A.** -2.74 and -1.88

**Q.** And the composite z-score [8]?
**A.** -2.4 and -2.33

**Q.** Which results are given for `C=CCN(C(=O)C(c1cccs1)N(CCOCCO)C(=O)/C=C\C(=O)O)c1ccc(OC)cc1` (stereo not given)?
**A.** composite z-score (Albumin (Bos taurus)): -0.625 and -1.25; composite Z-score [1]: 0.347 (inactive) and -0.659 (inactive); composite z-score [2]: -0.212 and -0.312; composite z-score [3]: -0.14 and -0.126; composite z-score [4]: -0.655 and -0.65; composite z-score [5]: -0.718 and -1.36; composite z-score [6]: 0.164 and -0.531; composite z-score (Sam68 (KHDRBS1)): -1.75 and -1.35; composite z-score [7]: -0.166 and -3.29; composite z-score [8]: -0.337 and -2.28

**Q.** What does the source list for `C=C[C@@H](C)[C@@H](O)c1ccc(OCCO)cc1`?
**A.** composite z-score (Albumin (Bos taurus)): -0.342 and 0.259; composite Z-score [1]: 0.142 (inactive) and -0.0636 (inactive); composite z-score [2]: -0.701 and -0.608; composite z-score [3]: -0.153 and -0.199; composite z-score [4]: 0.8 and 0.731; composite z-score [5]: -0.217 and -0.451; composite z-score [6]: -0.262 and -0.524; composite z-score (Sam68 (KHDRBS1)): -0.97 and -0.832; composite z-score [7]: -3.22 and -2.09; composite z-score [8]: -1.86 and -0.87

**Q.** What does the source list for `C=C[C@H](C)[C@@H](O)c1ccc(OCCO)cc1`?
**A.** composite z-score (Albumin (Bos taurus)): 0.746 and -0.0233; composite Z-score [1]: -0.288 (inactive) and -0.162 (inactive); composite z-score [2]: -0.494 and -0.481; composite z-score [3]: -0.238 and -0.14; composite z-score [4]: 0.743 and 0.6; composite z-score [5]: -0.135 and -0.25; composite z-score [6]: -1.16 and -0.0942; composite z-score (Sam68 (KHDRBS1)): -1.42 and -0.873; composite z-score [7]: -1.32 and -0.668; composite z-score [8]: -1.1 and -0.494

**Q.** For `C=CCN1C(=O)[C@]2(O[C@H](CCn3cc(CCO)nn3)[C@@H]([Si](C)(C)c3ccc(OC)cc3)[C@@H]2C)c2cc(N3C(=O)c4cccc5cccc3c45)ccc21`, which composite z-score (Albumin (Bos taurus)) is on record?
**A.** 0.558 and 0.668

**Q.** And the composite Z-score [1]?
**A.** 0.729 (inactive) and 0.573 (inactive)

**Q.** What about the composite z-score [2] of the same molecule?
**A.** 0.0522 and 0.0259

**Q.** And the composite z-score [3]?
**A.** -0.106 and -0.162

**Q.** What about the composite z-score [4] of the same molecule?
**A.** 0.227 and 0.417

**Q.** And the composite z-score [5]?
**A.** 1.88 and 0.772

**Q.** What about the composite z-score [6] of the same molecule?
**A.** 0.163 and -0.46

**Q.** What about the composite z-score (Sam68 (KHDRBS1)) of the same molecule?
**A.** 1.2 and 0.787

**Q.** What about the composite z-score [7] of the same molecule?
**A.** 0.431 and 0.191

**Q.** And the composite z-score [8]?
**A.** 1.08 and 1.06
